Hits are enriched below; roughly 3.8% of the tested compounds scored in any of these assays.
Y pestis TopoI = blocks Yersinia pestis topoisomerase I activity | Y. pestis Topo-I cleavage product accumulation, plate reader | activity, % at 10 µM | 0.064% of 360,000 active; in the data active = activity above about 50%, passing the limit was not always enough
PrP 5UTR inh = suppresses PrP 5' UTR mRNA reporter expression; inhibition, % (no concentration beside the values); cell-based PrP 5' UTR mRNA reporter, plate reader; 0.35% of 340,000 active; in the data active = inhibition above about 52%; also: 0 = median of the neutral control wells
GDH-TPI counter = GDH-TPI coupled enzyme inhibition counter-screen | GDH-TPI coupled enzyme counterscreen, NADH absorbance | inhibition, % at 4.8 µM | AID 588335 | 1.2% of 360,000 active; in the data active = inhibition above about 30%;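 also: 0% = DMSO wells and 100% = wells lacking the enzyme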
Mtb hypoxia inh = inhibitors of hypoxia-regulated fluorescent reporter in Mycobacterium tuberculosis; M. tuberculosis hypoxia-regulated fluorescent reporter, fluorescence; fluorescence inhibition, % (no concentration beside the values); 0.1% of 300,000 active; in the data active = fluorescence inhibition mostly above about 23%, no sharp cut-off; inactive = mostly below about 17%
Mtb FBA inh = inhibitors of M. tuberculosis fructose-bisphosphate aldolase. purified M. tuberculosis FBA, fluorescence read-out. AID 588726. 2.3% of 360,000 active. inhibition, % at 1 µM; in the data active = inhibition above about 27%;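 also: 0% = vehicle and 100% = reference inhibitor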
Target sequence (P9WQA3 whole entry, looked up): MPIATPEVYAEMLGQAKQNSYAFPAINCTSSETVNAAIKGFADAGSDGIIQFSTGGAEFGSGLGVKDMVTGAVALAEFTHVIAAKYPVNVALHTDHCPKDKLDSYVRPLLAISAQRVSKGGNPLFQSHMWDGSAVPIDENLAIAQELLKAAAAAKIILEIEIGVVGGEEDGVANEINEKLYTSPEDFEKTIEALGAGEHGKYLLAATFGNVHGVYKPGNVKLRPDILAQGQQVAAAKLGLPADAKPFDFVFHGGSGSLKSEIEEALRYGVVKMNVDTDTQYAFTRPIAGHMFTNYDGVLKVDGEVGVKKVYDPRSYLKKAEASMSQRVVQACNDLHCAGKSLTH
PrPC surface inh = reduces human prion protein on the cell surface. cell surface PrPC, TR-FRET read-out. inhibition, % at 13.8 µM. 0.43% of 370,000 active. AID 720596; in the data active = inhibition above about 24%; also: 0% = median of the test wells and 100% = reference compound wells
* = called active by the depositor; / = not tested or not shown; + = active, no number.

SMILES | Y pestis TopoI | PrP 5UTR inh | GDH-TPI counter | Mtb hypoxia inh | Mtb FBA inh | PrPC surface inh
Cc1cccc(-c2nc(C#N)c(N3CCCCCC3)o2)c1 | -4 | -48 | 26 | 3 | 139* | 3
COc1cc(C)ccc1OCCOc1ccccc1Cl | 6 | -67 | -5 | / | 118* | 0
CS(=O)(=O)c1ccc(C(O)C(CO)NC(=O)C(Cl)Cl)cc1 (stereo not drawn) | / | / | / | 80* | / | /
C=CCNc1sc(C(=O)C2CC2)c(N)c1C#N | 1 | -28 | 40* | / | -2 | -5
O=C(O)c1cc(-c2cccs2)nc2ccc(F)cc12 | -6 | -17 | 12 | -1 | + | 9
CCN(CC)c1ccc2c(C)c(-c3ccc(N)cc3)c(=O)oc2c1 | -7 | -20 | 21 | 11 | 23 | 4
COCc1cc(C)nc(OCC(=O)NN=Cc2cc(C)n(-c3cccc(C(F)(F)F)c3)c2C)c1C#N | / | / | / | 0 | / | /
CCN(CC)C(=O)Cc1cc(C(=O)O)c2ccccc2n1 | 12 | -16 | 6 | 7 | 5 | 4
C/C(=N\NC(=O)c1cc2ccccc2cc1O)c1cc2ccccc2o1 | 1 | -18 | 60* | / | -3 | 1
COc1ccc(C=NNC(=O)c2nonc2C)cc1 | / | / | / | -3 | / | /
Cn1c(=O)c2c(nc(N/N=C/c3cccnc3)n2Cc2ccccc2)n(C)c1=O | 1 | -27 | 31* | / | 1 | -11
COP(=O)(OC)c1nc(-c2cccc3ccccc23)oc1N1CCOCC1 | 35 | -26 | 19 | 8 | + | -2
CC(C)c1ccc(C=c2sc3n(c2=O)C(N)=C(C#N)C(c2ccc(C(C)C)cc2)C=3C(N)=O)cc1 (stereo not drawn) | / | / | / | -6 | / | /
c1ccc2c(c1)ncc1cccn12 | 5 | -16 | 17 | 8 | + | -1
Cc1ccccc1C=NNc1nc2ccccc2[nH]1 | / | / | / | -5 | / | /
CCOC(=O)c1cc2c(nc1N)CC(C)(C)OC2 | 0 | -21 | 20 | 6 | 164* | 0
CC=CC(=O)Nc1cccc(C2=NOC3(C2)CC(C(N)=O)N(C(=O)c2ccc(OC)cc2)C3)c1 (stereo not drawn) | / | / | / | -16 | / | /
COc1ccc(/C=N\NC(=O)c2cc3c(ccc4ccccc43)o2)cc1O | -7 | 5 | 39* | / | 9 | -3
Cc1cc(=O)oc2c3c(cc(OCC(=O)NCC(=O)N[C@H](C(=O)O)C(C)C)c12)OC(C)(C)CC3 | 3 | -13 | 2 | -6 | + | 5
Oc1ccc(C=NNc2cc(N3CCOCC3)nc(N3CCOCC3)n2)cc1 | / | / | / | 0 | / | /
Cc1[nH]c2ccccc2c1C=NNC(=O)Cc1cccs1 | / | / | / | -5 | / | /
COc1ccc(C=NNC(=O)c2ccc(NC(=O)c3ccccc3Br)cc2)cc1 | / | / | / | 2 | / | /
CNC(=O)c1cc2c(s1)-c1ccccc1CC2 | -9 | -35 | 17 | 1 | + | -6
N=c1c(C(=O)NCC2CCCO2)cc2c(=O)n3ccccc3nc2n1Cc1cccnc1 (stereo not drawn) | -12 | -9 | 16 | / | + | -52
CCc1cc(=O)oc2cc(OCC(=O)NCCN3CCOCC3)c(Cl)cc12 | -11 | -2 | 18 | 2 | 9 | 7
SMILES | Y pestis TopoI | PrP 5UTR inh | GDH-TPI counter | Mtb hypoxia inh | Mtb FBA inh | PrPC surface inh
O=C1/C(=C\c2ccc([N+](=O)[O-])cc2)CCc2ccccc21 | -4 | -35 | 16 | 7 | 1 | 6
Cc1cccc(S(=O)(=O)c2c(N)n(/N=C/c3cccnc3)c3nc4ccccc4nc23)c1 | 2 | 2 | 3 | / | -2 | 13
Cc1cccc(N=Cc2c(C)[nH]n(-c3ccccc3)c2=O)n1 | / | / | / | 5 | / | /
NC(=NOC(=O)CCCN1C(=O)c2ccccc2C1=O)c1ccc(Br)cc1 | / | / | / | 11 | / | /
COc1ccc(-n2ncc3c2CC(C)(C)CC3NC(=O)C2=CC(=O)CC(C)(C)O2)cc1 (stereo not drawn) | 23 | -8 | -3 | 6 | 153* | 1
CN(C)/C=N/c1ncc(C(=O)c2ccccc2)s1 | -11 | -58 | 32* | / | 1 | -3

Screening data deposited in PubChem BioAssay by several laboratories.
